We go through seven molecules from PubChem BioAssay (NCATS).

Values without a mark were called inactive. Results filed as inconclusive are left out. Active and inactive are the calls of the source. Unless noted, the call rests on the fitted dose curve; in most records, active means well fitted curve in the direction sought with a large enough effect; inconclusive means small, poorly fitted or top-dose-only effect, or another doubt; inactive means no such curve, though single readings can be large; an effect the other way counts as inactive or inconclusive.

Assay [1] can be described thus: AP1 Signaling Pathway (AID 357; active means well fitted curve in either direction with a large enough effect, not every such curve was filed as active;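 further: ME-180 reporter cells stimulated with EGF at its EC50 level; on the % scale 0 is the no-effect control and ±100 the full control effect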). To be noted: ME-180 AP-1-bla reporter, EGF-induced, beta-lactamase ratio, 5 h; at 7.69 µM (top of the series) unless noted. The method, boiled down:
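Beta-lactamase reporter under AP-1 response element, ME-180 background. Stimulus: EC50 EGF. Compound exposure 5 h, 37 °C. Detection: CCF4, 2.5 h RT, 460/530 nm. Values: AC50 from titration.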

Assay [2] deals with Cytochrome P450 1A2 (Homo sapiens) (UniProt P05177). Nature of the assay: p450-cyp1a2 (AID 410; calls by dose curve; further: potency means the concentration at half of the fitted maximal effect). The method, boiled down:
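Read-out is luminescence from luciferin produced by CYP1A2 demethylation of Luciferin-ME (100uM, at Km). Detection reagent stopped the 60 min NADPH-dependent reaction; signals were normalized to 57 uM furafylline.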

Assay [3] is described as follows: NFAT Signaling Pathway (AID 444; active means well fitted curve in either direction with a large enough effect, not every such curve was filed as active;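 further: carbachol stimulus at about its EC50 of 1 µM final; on the % scale 0 is the no-effect control and ±100 the full control effect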). Conditions: Jurkat NFAT-bla M1, carbachol, beta-lactamase ratio, 5 h; at 7.69 µM (top of the series) unless noted. The method, boiled down: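 Read-out: CCF4 FRET ratio (460 nm/530 nm) after 1 h RT dye loading, used for %activity and AC50 from titration series. Cells: Jurkat NFAT-β-lactamase/M1 line, treated with compound plus 1 uM carbachol for 5 h, 37 °C.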

A short description of assay [4]: Stat Signaling Pathway (AID 446; active means well fitted curve in either direction with a large enough effect, not every such curve was filed as active;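 further: ME-180 cervical cancer cells given 40 pM IL-6 alongside compound; SIE-controlled beta-lactamase reporter measured as 460/530 nm FRET emission ratio; on the % scale 0 is the no-effect control and ±100 the full control effect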). To be noted: ME-180 SIE beta-lactamase reporter, IL-6 stimulated, 5 h; at 7.69 µM (top of the series) unless noted. The method, boiled down:
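FRET read-out (405 nm excitation, 460/530 nm emission) of a beta-lactamase reporter under a STAT-inducible element in ME-180 cervical carcinoma cells. Cells with compound receive 40 pM IL-6 for 5 h. Values are normalised to AC90 stimulation and AC90 JAK-inhibitor controls.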

Assay [5] deals with Glucocorticoid receptor (Homo sapiens) (UniProt P04150). In words: GR-GFP Redistribution (AID 450;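 active means compounds whose dose series gives a full or clear partial fitted curve of increased nuclear translocation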; further: potency means the concentration at half of the fitted maximal effect). To be noted: U2OS GR-GFP nuclear translocation, laser cytometry, 2 h.
Glucocorticoid receptor (Homo sapiens), sequence (P04150 whole entry, looked up): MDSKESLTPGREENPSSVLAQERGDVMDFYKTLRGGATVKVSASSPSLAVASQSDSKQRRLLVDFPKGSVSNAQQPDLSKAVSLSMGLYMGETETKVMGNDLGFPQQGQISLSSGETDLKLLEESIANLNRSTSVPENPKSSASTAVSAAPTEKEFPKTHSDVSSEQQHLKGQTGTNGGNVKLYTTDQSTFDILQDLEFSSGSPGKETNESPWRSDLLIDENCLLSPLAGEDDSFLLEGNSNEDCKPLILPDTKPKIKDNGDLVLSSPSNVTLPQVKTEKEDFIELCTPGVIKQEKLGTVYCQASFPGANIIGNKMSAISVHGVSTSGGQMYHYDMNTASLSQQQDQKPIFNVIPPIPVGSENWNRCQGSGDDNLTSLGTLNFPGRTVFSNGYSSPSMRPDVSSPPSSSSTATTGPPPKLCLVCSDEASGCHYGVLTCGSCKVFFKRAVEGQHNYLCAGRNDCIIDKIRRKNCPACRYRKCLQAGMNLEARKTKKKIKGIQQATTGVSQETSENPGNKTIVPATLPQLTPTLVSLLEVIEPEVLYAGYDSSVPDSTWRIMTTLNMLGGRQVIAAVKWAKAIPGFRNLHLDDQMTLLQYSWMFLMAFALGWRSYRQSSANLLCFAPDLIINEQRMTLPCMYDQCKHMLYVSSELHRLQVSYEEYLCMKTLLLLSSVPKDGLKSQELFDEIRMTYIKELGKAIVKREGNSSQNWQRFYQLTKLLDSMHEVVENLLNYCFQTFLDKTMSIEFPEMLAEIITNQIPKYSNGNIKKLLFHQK
Assay [6] has the same target. Nature of the assay: GR-EFC Redistribution (AID 451; calls by dose curve; further: potency means the concentration at half of the fitted maximal effect). Conditions: CHO-K1 GR-EFC translocation, beta-gal luminescence, 2 h. The method, boiled down:
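Translocation of GR-ED fusion to nuclear EA restores b-gal, read by luminescence after 1 h room-temperature detection. Engineered CHO-K1 biosensor cells, 1,000/well, exposed 2 h at 37 C to titrations up to 46 uM final.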

Assay [7] deals with Mitogen-activated protein kinase 10 (Mus musculus) (UniProt Q61831). Nature of the assay: JNK3 AlphaScreen Assay (AID 530; active means well fitted curve in either direction with a large enough effect, not every such curve was filed as active;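 further: kinase came from lysate of stimulated human HepG2 cells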; further: potency means the concentration at half of the fitted maximal effect). Put shortly: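 Kinase buffer: 20 mM Tris-HCl pH 7.6, 10 mM MgCl2, 1 mM DTT, 0.1 mM Na3VO4, 0.01% Tween-20; ATP 10 uM. Substrate biotin-GST-cJun(1-79), enzyme from activated HepG2 lysates. Detection by Ser73 phospho-antibody AlphaScreen.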
For assay [8], the target named is Cytochrome P450 3A4 (Homo sapiens) (UniProt P08684). In words: qHTS Assay for Inhibitors and Substrates of Cytochrome P450 3A4 (AID 884). Further: potency means the concentration at half of the fitted maximal effect; nearly all actives have a fitted effect of over 50% in size. The method, boiled down: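 Luminescent readout of luciferin produced by CYP3A4 (20 nM) dealkylation of Luciferin-PPXE, 25 uM (its KM). NADPH-driven reaction ran 60 min at RT after 10 min compound preincubation; data scaled to 57 uM ketoconazole as 100% inhibition.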
Cytochrome P450 3A4 (Homo sapiens), sequence (P08684 whole entry, looked up): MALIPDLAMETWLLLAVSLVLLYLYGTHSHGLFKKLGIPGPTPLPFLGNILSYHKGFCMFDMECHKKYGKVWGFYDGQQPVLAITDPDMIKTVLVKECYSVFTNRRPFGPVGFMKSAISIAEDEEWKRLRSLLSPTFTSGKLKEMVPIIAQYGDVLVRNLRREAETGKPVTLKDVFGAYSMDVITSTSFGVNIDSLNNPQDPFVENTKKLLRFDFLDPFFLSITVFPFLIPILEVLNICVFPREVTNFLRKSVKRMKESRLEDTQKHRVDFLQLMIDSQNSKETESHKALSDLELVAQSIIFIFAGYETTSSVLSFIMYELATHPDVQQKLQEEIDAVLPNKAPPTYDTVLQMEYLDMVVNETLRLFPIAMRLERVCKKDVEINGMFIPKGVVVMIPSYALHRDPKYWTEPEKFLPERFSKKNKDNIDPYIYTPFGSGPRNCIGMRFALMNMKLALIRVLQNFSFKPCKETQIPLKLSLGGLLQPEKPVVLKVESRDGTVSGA
(In general: Quantitative high-throughput screening tests each substance at several concentrations.)

Assay [9] shares this target. In words: qHTS Assay for Activators of Cytochrome P450 3A4 (AID 885). Further: nearly all actives have a fitted effect of over 65% in size. The method, boiled down:
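Luminescent readout of luciferin formed from 25 uM Luciferin-PPXE (KM level) by 20 nM CYP3A4 in 200 mM KPO4, with 60 min NADPH-driven reaction at room temperature after 10 min compound exposure. Ketoconazole (57 uM) defined 100% inhibition.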

Assay [10] addresses Dual specificity protein kinase CLK4 (Homo sapiens) (UniProt Q9HAZ1). In words: qHTS Assay for Inhibitors of CDC-like Kinase 4 (Kinase-Glo Assay) (AID 1770). Further: nearly all actives have a fitted effect of over 65% in size. Further: potency means the concentration at half of the fitted maximal effect. Put shortly:
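Recombinant human Clk4 (25 nM) phosphorylated RS repeat peptide (100 uM) with 1 uM ATP in Tris pH 7.5/MgCl2/EGTA/DTT/Triton buffer for 4.5 h at room temperature. Residual ATP was quantified by Kinase-Glo luciferase luminescence.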

Assay [11] shares this target. Nature of the assay: qHTS Assay for Inhibitors of CDC-like Kinase 4 (ADP-FP Assay) (AID 1795). Further: on the % scale 0 is the no-effect control and ±100 the full control effect; nearly all actives have a fitted effect of over 60% in size. The method, boiled down: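 Recombinant human Clk4 (6.25 nM) phosphorylated RS repeat peptide (100 uM) with 1 uM ATP in Tris pH 7.5/MgCl2/EGTA/DTT/Triton buffer for one hour. ADP was quantified by Transcreener competitive fluorescence polarization against an ADP calibration curve.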

The target in assay [12] is Ubiquitin carboxyl-terminal hydrolase 1 (Homo sapiens) (UniProt O94782). In words: Inhibitors of USP1/UAF1: Pilot qHTS (AID 504865).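 Further: rhodamine fluorescence freed from ubiquitin-rhodamine substrate followed over time; top concentration of the series differs between compounds; on the % scale 0 is the no-effect control and ±100 the full control effect; nearly all actives have a fitted effect of over 35% in size.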 Put shortly: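 USP1/UAF1 complex (1nM) preincubated with compound 15 min at room temperature, then Ub-Rho substrate (150nM final) added. Fluorescence read kinetically at 480/540 nm, 6 reads every 60 seconds. Buffer: 50mM HEPES pH 7.8, 0.5mM EDTA, 0.1 mg/ml BSA, 1mM TCEP, 0.01% Tween-20.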
Ubiquitin carboxyl-terminal hydrolase 1 (Homo sapiens), sequence (O94782 whole entry, looked up): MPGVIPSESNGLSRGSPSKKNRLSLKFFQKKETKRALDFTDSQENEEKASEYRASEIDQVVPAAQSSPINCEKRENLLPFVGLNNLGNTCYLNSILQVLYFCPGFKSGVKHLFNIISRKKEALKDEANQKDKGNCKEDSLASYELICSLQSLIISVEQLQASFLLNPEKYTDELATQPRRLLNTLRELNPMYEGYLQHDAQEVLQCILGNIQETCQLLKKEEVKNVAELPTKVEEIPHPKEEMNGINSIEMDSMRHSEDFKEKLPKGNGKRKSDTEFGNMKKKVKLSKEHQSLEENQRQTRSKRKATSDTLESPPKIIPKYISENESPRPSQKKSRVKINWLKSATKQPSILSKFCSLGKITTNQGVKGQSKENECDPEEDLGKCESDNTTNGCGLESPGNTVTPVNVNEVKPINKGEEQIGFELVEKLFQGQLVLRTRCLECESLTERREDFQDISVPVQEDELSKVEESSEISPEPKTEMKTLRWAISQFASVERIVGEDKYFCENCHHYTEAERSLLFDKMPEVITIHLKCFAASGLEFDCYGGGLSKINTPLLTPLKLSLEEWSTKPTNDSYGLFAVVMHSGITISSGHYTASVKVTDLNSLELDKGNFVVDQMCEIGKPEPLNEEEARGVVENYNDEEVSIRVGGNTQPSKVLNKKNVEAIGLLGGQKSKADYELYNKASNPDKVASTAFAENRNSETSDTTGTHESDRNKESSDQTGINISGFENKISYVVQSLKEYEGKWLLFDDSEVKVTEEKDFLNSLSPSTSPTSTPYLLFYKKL

Assay [13] is described as follows: Primary qHTS for small molecule stabilizers of the endoplasmic reticulum resident proteome: Secreted ER Calcium Modulated Protein (SERCaMP) assay (AID 1508630). Further: on the % scale 0 is the no-effect control and ±100 the full control effect. Put shortly:
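The SH-SY5Y reporter protocol was run at 3 concentrations up to 38.3 uM (primary) or 11 concentrations (follow-up): 16 h compound, 100 nM thapsigargin for 4 h, then extracellular luciferase luminescence.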

Assay [14] can be described thus: qHTS Assay for Identification of Small Molecule Agonists for Hypoxia Response Element Signaling Pathway (AID 914; active means well fitted activation curve with a large enough effect in the signal ratio, with a control signal flat, not every such curve was filed as active; the % refers to the signal ratio; further: potency means the concentration at half of the fitted maximal effect). To be noted: ME-180 (cervical carcinoma) HRE-bla reporter, beta-lactamase ratio, CoCl2, 17 h; activation: hits give high values. Put shortly:
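Positive modulation of EC50 CoCl2-induced hypoxia response element signaling is measured in ME-180 cells with a beta-lactamase reporter. Compounds are titrated, incubation runs 17 hours, and %Activity derives from the blue/green ratio.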

Assay [15] addresses Lysosomal acid glucosylceramidase (Homo sapiens) (UniProt P04062). In words: Glucocerebrosidase-p2 (AID 348; in the data active means potency below about 10 µM; further: potency means the concentration at half of the fitted maximal effect). To be noted: purified GBA, blue fluorogenic substrate, 40 min. Put shortly:
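Normal human glucocerebrosidase (0.2 nM) with blue fluorogenic substrate (80 uM final) in citrate/phosphate pH 5.9 with 10mM sodium taurocholate, 0.01% tween-20; 40 min RT, NaOH/glycine stop; fluorescence Ex 365/Em 440; AC50 from a titration from 0.6 nM upwards.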

For assay [16], the target named is 3',5'-cyclic-AMP phosphodiesterase 4B (Homo sapiens) (UniProt Q07343). Nature of the assay: qHTS Assay for Inhibitors of PDE-IV (AID 607; active means well fitted activation curve with a large enough effect in the main read-out, with a control signal flat, not every such curve was filed as active; further: % of control where 0% means no effect). Put shortly: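 Cell-based read-out of cAMP via a modified cyclic nucleotide-gated channel and membrane potential dye (535/590 nm) in HEK293 cells expressing PDE4 endogenously. Compounds tested up to 22.9 uM final; 100 uM RO 20-1724 reference.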
3',5'-cyclic-AMP phosphodiesterase 4B (Homo sapiens), sequence (Q07343 whole entry, looked up): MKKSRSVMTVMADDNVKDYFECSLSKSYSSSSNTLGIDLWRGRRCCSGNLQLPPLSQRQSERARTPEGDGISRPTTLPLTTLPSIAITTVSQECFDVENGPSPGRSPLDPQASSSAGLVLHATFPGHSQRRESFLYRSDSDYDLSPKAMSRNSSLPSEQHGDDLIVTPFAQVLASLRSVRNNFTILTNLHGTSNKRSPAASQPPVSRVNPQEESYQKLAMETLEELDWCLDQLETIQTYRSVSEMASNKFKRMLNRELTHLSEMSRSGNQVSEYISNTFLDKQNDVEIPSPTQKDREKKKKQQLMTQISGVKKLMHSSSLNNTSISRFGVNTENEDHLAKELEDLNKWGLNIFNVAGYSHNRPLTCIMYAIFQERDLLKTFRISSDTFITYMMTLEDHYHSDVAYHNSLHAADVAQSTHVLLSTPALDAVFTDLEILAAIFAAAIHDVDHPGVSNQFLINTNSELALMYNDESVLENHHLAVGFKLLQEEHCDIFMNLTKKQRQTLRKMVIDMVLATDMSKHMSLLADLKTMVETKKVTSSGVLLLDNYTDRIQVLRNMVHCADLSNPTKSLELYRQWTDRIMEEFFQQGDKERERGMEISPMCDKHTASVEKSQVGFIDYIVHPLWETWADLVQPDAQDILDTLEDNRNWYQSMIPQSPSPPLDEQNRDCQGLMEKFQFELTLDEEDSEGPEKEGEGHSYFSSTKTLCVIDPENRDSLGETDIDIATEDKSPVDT

Assay [17] has as its target Dual specificity protein kinase CLK4 (Homo sapiens) (UniProt Q9HAZ1). In words: qHTS Assay for Inhibitors of CDC-like Kinase 4 (ADP-Glo Assay) (AID 1771). Further: potency means the concentration at half of the fitted maximal effect; nearly all actives have a fitted effect of over 70% in size. The method, boiled down:
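In this ADP-Glo format, 1 uM ATP and 100 uM RS peptide served as substrates for 25 nM Clk4 in Mg2+/EGTA/DTT/Triton buffer; reactions ran 1 hr at room temperature before luminescent ADP quantification.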

Assay [18] has as its target Cytochrome P450 2D6 (Homo sapiens) (UniProt P10635). Nature of the assay: qHTS Assay for Inhibitors and Substrates of Cytochrome P450 2D6 (AID 891). Further: potency means the concentration at half of the fitted maximal effect; nearly all actives have a fitted effect of over 60% in size. The method, boiled down:
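Luminescent read-out of luciferin formed by 5 nM human CYP2D6 demethylating 30 uM Luciferin-ME EGE (Km level) over 60 min at room temperature after NADPH regeneration addition. Data normalized to full inhibition by 1.43 uM quinidine.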

Assay [19] addresses Cytochrome P450 2C19 (Homo sapiens) (UniProt P33261). In words: qHTS Assay for Inhibitors and Substrates of Cytochrome P450 2C19 (AID 899). Further: potency means the concentration at half of the fitted maximal effect; nearly all actives have a fitted effect of over 60% in size. The method, boiled down:
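Reactions contain 5nM enzyme, 10uM Luciferin-H EGE (KM) and 50mM KPO4; compound preincubates 10 min at 37C, NADPH regeneration starts turnover for 60 min. Luminescence after detection reagent gives activity.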

Assay [20] concerns the target Cytochrome P450 2C9 (Homo sapiens) (UniProt P11712). In words: qHTS Assay for Inhibitors and Substrates of Cytochrome P450 2C9 (AID 883). Further: potency means the concentration at half of the fitted maximal effect; nearly all actives have a fitted effect of over 60% in size. The method, boiled down: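 Turnover of Luciferin-H (100uM, KM) by 10nM human CYP2C9 was measured over 60 min at 37C with NADPH regeneration; inhibitors and some substrates reduce luminescence. Data normalized to sulphaphenazole 57uM.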

Lysosomal acid glucosylceramidase (Homo sapiens), sequence (P04062 whole entry, looked up): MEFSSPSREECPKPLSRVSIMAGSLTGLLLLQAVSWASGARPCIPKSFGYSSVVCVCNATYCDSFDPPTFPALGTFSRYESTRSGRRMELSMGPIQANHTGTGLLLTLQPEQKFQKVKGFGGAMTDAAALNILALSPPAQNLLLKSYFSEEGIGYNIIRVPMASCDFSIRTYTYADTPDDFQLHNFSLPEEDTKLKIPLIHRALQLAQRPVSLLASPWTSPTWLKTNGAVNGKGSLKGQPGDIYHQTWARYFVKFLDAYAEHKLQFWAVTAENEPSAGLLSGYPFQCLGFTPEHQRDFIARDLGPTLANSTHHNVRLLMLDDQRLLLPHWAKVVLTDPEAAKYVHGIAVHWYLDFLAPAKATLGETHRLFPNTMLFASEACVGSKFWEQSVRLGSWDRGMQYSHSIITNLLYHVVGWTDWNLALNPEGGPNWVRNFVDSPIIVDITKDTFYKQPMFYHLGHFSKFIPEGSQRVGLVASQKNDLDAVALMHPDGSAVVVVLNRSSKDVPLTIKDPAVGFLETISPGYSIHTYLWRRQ
Cytochrome P450 1A2 (Homo sapiens), sequence (P05177 whole entry, looked up): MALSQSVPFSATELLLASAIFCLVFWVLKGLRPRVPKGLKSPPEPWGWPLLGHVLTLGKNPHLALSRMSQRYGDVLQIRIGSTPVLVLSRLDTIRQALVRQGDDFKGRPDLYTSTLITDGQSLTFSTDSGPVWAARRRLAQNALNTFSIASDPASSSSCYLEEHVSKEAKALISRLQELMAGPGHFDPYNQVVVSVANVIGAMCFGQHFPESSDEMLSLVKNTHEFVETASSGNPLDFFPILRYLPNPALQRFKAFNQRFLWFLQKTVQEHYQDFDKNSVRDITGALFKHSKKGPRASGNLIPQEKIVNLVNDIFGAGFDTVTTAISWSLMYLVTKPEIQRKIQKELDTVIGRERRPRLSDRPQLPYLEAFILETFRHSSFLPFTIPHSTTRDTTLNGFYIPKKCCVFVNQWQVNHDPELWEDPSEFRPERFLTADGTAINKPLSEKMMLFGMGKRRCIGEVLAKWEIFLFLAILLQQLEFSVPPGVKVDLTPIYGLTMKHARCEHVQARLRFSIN
Dual specificity protein kinase CLK4 (Homo sapiens), sequence (Q9HAZ1 whole entry, looked up): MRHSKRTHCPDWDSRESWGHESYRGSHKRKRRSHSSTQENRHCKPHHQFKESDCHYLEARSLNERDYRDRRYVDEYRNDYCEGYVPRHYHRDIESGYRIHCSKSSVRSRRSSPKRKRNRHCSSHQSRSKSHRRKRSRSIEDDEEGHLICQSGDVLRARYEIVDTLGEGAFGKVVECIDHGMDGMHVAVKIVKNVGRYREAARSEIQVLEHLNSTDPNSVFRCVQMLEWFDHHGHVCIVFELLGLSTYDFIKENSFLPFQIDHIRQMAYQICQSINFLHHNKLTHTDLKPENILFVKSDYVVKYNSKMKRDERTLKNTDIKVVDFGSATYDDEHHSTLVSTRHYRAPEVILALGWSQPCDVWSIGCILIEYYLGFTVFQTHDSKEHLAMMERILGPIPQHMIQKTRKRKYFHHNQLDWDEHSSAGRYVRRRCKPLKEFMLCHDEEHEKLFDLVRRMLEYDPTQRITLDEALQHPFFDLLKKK
Cytochrome P450 2D6 (Homo sapiens), sequence (P10635 whole entry, looked up): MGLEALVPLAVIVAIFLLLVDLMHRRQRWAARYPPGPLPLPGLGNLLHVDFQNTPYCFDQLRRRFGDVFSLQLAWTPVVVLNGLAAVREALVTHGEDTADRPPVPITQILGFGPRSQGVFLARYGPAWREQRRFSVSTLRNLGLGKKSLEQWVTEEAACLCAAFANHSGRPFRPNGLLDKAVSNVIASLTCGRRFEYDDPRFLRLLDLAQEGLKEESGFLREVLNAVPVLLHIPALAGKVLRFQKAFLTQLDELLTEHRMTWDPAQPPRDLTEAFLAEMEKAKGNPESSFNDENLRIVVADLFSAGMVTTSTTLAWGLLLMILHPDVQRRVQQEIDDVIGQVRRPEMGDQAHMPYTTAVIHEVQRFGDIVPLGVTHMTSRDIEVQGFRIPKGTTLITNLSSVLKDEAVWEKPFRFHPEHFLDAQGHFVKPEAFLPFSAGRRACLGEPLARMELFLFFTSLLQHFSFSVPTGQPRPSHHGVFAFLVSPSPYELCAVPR

On to `Cc1noc(C)c1-c1nc(Nc2ccccc2)c2ccccc2n1`, for which the activity change, negative = inhibition in [1] is -13.6%; in assay [3], -11.8%. Besides, the Potency is 0.251 µM (active) in [2], over 46 µM in assay [5], over 46 µM in [6] and 6.31 µM (active) in assay [8]. The activity, negative = inhibition in assay [4] is -8.68%. Besides, the Potency entry in assay [7], in assay [9], in assay [10], in assay [11] and in assay [12] was “inactive” each time. In addition, in assay [13], the result was inactive.
With `CCNc1ncc2nc(-c3cccs3)c(=O)n(CCc3ccccc3)c2n1`, the Potency in assay [2] was 10 µM (active); in assay [5] it was over 9.22 µM; in [6], over 46 µM; in assay [14], 1 µM (active). The activity, negative = inhibition in assay [4] was 98% [activator] (active). Also, the Potency entry in assay [7], in assay [9], in [10] and in [12] was “inactive” throughout. The result in assay [13] was inactive.
As to `COc1cccc(Cn2c(=O)c(-c3cccs3)nc3cnc(N4CCNCC4)nc32)c1`, the Potency in [15] is over 11.4 µM; in assay [2], 15.8 µM (active); in assay [5] it was over 9.22 µM; in [6], over 46 µM; in assay [7] it was 3.98 µM [activator] (active). Moreover, in [4], the activity, negative = inhibition was 114% [activator] (active). The Potency entry in [16], in assay [9], in [10], in [11] and in assay [12] was “inactive” each time. Further, in assay [13], the result was inactive.
As for `CN1CCN(c2ccnc(-c3cccnc3)n2)CC1`, the Potency is over 11.4 µM in assay [15], over 46 µM in [5], over 46 µM in [6] and 25.1 µM (active) in assay [10]. For the same molecule, the activity change, negative = inhibition in assay [1] is -0.185%; in assay [3] it was 0.489%. In [4], the activity, negative = inhibition was 12.4%. Moreover, the Potency result in assay [7], in assay [16] and in assay [12] was “inactive” throughout. In [13], the outcome was inactive.
`CN(C)C(=O)c1ccc(-c2cc(N(C)Cc3ccco3)ncn2)cc1`: the Potency in [15] was over 11.4 µM; in assay [2] it was 25.1 µM (active); in assay [5] it was over 46 µM; in [6], over 46 µM; in [17] it was 28.2 µM (active). Also, the figures for the activity change, negative = inhibition in [1] and in assay [3] were -8.02% and -13.4%, respectively. Besides, the activity, negative = inhibition in [4] was 16.7%. In addition, the Potency result in assay [7], in [16], in assay [11] and in [12] was “inactive” each time. For the same molecule, in assay [13], the result was inactive.
On to `COc1cccc(-c2nccc(NCc3ccccc3OC)n2)c1`, for which the Potency is over 11.4 µM in assay [15]; 1.26 µM (active) in assay [2]; over 46 µM in assay [5]; over 46 µM in assay [6]; 2.51 µM (active) in assay [8]; 0.398 µM (active) in assay [18]. The Potency in assay [19] was 5.01 µM (active); in assay [10], 22.4 µM (active). For the same molecule, the activity change, negative = inhibition in assay [1] was -18.4%; in assay [3] it was 11.8%. Also, the activity, negative = inhibition in [4] was -8.4%. The Potency entry in assay [7], in [16] and in assay [9] was “inactive” throughout. In assay [13], the result was inactive.
With `COc1ccc(CNc2nc(-c3cccc(NS(C)(=O)=O)c3)nc3ccccc23)c(OC)c1`, the Potency in [2] is 15.8 µM (active); in assay [5] it was over 46 µM; in [6], over 46 µM; in assay [20], 0.158 µM (active); in [8], 2.51 µM (active). In addition, the Potency entry in assay [7], in assay [9], in assay [10], in [11] and in [12] was “inactive” each time. The result in [13] was inactive.
